Holding throughout (assay): DAPPL (digital affinity profiling via proximity ligation, sequencing); 10 mM Tris-HCl pH 7.5, 50 mM NaCl, 1 mM DTT, 4% glycerol, room temperature, 30 min; GST-TFs on glutathione beads, 16-mer random dsDNA library, 0.1% formaldehyde crosslink after washing; high values mean tight binding
Conditions in all cases: protein: recombinant; tags: N-terminal GST; dsDNA, one strand shown

One test has as its target T1, ELK1 (Homo sapiens, UniProt P19419 1-428).
T1 sequence: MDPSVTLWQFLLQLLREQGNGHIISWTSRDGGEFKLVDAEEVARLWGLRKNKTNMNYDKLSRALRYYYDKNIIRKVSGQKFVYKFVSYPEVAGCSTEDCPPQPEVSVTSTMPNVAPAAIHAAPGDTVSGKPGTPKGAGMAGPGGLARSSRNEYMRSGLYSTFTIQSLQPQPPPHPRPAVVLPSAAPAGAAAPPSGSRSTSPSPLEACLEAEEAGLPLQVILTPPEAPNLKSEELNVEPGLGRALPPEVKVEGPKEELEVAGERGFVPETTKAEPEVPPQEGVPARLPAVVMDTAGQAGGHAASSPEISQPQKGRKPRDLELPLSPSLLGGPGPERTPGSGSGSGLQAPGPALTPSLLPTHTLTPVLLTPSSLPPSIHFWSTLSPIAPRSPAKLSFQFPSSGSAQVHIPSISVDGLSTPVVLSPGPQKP
An outline of the steps: (§1)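 GST fusions of human transcription factors were expressed in yeast and captured with glutathione beads. Once given DNA barcodes and pooled alongside a tag-only sample, they were incubated for 30 min at room temperature with 200 nmole of a random double-stranded 16-mer DNA library in Tris/NaCl/DTT/glycerol buffer, then washed, crosslinked (0.1% formaldehyde), proximity-ligated, PCR-amplified and sequenced on an Illumina NextSeq500. The binding signal of each hexamer is its read frequency for a factor divided by its frequency for the tag-only sample.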

The target in a further test is T2, GABPA (Homo sapiens, UniProt Q06546 1-454).
T2 sequence: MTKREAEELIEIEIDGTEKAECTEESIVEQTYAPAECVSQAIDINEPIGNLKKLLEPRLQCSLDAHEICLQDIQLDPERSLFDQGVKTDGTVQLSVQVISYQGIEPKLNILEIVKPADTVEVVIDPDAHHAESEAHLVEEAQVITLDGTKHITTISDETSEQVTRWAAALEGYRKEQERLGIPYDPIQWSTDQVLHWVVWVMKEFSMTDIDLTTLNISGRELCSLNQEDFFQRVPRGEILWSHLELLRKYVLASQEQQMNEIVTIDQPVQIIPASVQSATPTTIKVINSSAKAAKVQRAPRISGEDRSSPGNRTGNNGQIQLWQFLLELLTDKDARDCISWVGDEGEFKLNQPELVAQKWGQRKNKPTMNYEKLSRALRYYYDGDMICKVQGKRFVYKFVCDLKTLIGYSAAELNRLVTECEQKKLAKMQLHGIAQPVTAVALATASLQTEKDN
An outline of the steps:
as §1

The target of the next test is T3, ERG (Homo sapiens, UniProt P11308 1-479).
T3 sequence: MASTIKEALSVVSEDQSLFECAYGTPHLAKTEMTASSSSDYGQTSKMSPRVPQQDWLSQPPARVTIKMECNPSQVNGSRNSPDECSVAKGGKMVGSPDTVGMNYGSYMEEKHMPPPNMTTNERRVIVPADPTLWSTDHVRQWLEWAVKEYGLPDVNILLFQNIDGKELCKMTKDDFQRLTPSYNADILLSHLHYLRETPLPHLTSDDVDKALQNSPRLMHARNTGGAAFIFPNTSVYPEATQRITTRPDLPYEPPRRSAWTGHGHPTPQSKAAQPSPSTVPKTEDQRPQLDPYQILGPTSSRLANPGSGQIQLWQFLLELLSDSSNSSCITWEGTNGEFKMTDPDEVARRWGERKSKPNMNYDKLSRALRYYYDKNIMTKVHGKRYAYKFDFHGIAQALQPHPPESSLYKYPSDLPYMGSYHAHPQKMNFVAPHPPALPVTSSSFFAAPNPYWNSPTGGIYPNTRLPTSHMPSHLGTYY
An outline of the steps: as §1

Another test deals with ELF1 (Homo sapiens, UniProt P32519 1-619). An outline of the steps: as §1
Sequence of ELF1 (P32519 whole entry): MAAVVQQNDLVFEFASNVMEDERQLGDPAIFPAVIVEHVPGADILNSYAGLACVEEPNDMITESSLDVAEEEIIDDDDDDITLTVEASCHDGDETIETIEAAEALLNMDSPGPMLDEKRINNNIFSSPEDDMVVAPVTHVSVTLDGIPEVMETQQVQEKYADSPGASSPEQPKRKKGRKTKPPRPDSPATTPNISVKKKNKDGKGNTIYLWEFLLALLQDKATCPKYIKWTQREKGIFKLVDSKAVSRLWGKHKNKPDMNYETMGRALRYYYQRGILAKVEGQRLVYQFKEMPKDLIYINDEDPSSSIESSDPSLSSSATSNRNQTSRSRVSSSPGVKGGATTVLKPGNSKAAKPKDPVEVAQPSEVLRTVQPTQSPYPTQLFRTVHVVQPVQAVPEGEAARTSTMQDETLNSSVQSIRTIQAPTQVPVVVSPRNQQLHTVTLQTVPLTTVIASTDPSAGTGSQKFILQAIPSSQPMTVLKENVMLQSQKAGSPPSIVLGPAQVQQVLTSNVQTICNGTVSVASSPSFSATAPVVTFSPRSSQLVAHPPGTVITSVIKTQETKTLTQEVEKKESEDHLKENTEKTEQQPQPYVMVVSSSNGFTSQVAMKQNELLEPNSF
Another test concerns the target T4, EHF (Homo sapiens, UniProt Q9NZC4 1-300).
T4 sequence: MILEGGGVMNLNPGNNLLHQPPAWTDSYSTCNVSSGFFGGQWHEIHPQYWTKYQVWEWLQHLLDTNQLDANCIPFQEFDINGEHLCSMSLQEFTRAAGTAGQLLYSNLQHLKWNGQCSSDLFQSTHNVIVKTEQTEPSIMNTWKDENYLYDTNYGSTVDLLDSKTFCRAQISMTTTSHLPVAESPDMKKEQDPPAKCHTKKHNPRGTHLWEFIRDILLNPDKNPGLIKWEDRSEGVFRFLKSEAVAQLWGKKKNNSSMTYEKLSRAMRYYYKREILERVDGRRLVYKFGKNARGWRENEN
An outline of the steps:
as §1

The target in a further test is SPIB (Homo sapiens, UniProt Q01892 1-262). An outline of the steps: as §1
Sequence of SPIB (Q01892 whole entry): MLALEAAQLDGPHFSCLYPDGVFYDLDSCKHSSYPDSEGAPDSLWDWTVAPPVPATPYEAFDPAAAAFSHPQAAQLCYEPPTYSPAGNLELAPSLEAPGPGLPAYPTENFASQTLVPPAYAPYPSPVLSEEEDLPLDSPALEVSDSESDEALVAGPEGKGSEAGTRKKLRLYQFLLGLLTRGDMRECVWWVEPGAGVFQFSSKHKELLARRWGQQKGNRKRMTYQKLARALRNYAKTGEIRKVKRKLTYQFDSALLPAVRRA
In another test the target is T5, FEV (Homo sapiens, UniProt Q99581 1-238).
T5 sequence: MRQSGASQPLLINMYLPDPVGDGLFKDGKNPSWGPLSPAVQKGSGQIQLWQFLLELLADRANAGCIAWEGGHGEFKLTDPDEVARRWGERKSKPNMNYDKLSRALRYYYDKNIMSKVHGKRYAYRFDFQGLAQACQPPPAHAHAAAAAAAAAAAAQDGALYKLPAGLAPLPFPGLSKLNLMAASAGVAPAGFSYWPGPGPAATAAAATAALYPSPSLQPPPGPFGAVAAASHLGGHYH
An outline of the steps:
as §1

For another test, the target named is ETV5 (Homo sapiens, UniProt P41161 1-510). An outline of the steps: as §1
Sequence of ETV5 (P41161 whole entry): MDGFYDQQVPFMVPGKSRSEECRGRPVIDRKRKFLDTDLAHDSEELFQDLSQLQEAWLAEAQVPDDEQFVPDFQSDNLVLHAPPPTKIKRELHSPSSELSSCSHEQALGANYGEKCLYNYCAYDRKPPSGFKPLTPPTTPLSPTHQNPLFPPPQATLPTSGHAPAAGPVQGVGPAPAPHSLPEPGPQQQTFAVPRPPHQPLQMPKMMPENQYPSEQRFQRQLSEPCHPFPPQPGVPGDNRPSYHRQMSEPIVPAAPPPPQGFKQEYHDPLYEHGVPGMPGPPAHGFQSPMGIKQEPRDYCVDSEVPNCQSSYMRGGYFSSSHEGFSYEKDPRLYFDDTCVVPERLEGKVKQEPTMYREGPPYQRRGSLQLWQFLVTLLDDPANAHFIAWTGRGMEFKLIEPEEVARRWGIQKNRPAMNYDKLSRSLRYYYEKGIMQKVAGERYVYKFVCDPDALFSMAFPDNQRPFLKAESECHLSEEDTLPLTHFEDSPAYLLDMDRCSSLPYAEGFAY
The target of another test is ELF4 (Homo sapiens, UniProt Q99607 1-663). An outline of the steps:
as §1

A further test has as its target T6, ELK4 (Homo sapiens, UniProt P28324-2 1-405).
T6 sequence: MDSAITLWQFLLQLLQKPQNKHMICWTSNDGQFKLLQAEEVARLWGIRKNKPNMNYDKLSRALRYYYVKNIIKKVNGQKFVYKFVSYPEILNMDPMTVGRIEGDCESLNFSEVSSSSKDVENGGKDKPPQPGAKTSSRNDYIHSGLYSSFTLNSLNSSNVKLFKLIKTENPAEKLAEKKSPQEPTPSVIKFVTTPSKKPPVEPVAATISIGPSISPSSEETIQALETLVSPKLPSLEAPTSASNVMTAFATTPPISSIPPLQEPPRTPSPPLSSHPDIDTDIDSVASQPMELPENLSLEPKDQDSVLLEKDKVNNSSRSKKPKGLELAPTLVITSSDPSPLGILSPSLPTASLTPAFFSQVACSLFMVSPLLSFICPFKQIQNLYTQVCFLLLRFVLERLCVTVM
The method, boiled down: as §1

Sequence of ELF4 (Q99607 whole entry): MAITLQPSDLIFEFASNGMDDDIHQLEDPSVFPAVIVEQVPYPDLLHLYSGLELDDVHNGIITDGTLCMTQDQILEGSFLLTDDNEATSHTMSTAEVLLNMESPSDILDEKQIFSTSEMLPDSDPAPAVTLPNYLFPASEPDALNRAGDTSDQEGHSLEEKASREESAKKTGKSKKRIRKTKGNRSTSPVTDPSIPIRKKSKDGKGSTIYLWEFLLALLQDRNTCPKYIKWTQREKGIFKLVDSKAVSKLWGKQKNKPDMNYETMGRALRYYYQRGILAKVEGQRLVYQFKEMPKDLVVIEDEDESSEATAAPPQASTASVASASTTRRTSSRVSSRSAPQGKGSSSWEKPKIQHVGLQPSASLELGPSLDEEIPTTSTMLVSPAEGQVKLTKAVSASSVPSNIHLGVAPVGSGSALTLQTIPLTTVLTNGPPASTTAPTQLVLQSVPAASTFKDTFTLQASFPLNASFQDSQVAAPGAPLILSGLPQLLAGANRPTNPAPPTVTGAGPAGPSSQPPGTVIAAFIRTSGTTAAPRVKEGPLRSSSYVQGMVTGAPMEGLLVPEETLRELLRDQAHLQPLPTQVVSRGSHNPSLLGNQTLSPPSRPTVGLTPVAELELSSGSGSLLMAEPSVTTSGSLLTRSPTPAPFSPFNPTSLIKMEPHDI

As for ATGCCA, the binding signal is 1.06 fold enrichment (6-mer frequency, TF over GST control) in the test with ELK1; 1.02 fold enrichment (6-mer frequency, TF over GST control) with GABPA; 1.04 fold enrichment (6-mer frequency, TF over GST control) with ERG; 1.07 fold enrichment (6-mer frequency, TF over GST control) in the test with ELF1; 1.05 fold enrichment (6-mer frequency, TF over GST control) with EHF; 1.03 fold enrichment (6-mer frequency, TF over GST control) with SPIB. Besides, the binding signal in the test with FEV was 1.04 fold enrichment (6-mer frequency, TF over GST control); with ETV5, 1.05 fold enrichment (6-mer frequency, TF over GST control); with ELF4, 1.09 fold enrichment (6-mer frequency, TF over GST control); with ELK4 it was 1.02 fold enrichment (6-mer frequency, TF over GST control).
